# Shown are actives, neighbours in structure and some others; about 6.2% of the full set was active somewhere.
# LASV entry inh = blocks Lassa virus binding to or entry into cells | Lassa virus pseudotype entry inhibition, cell reporter | 1.2% of 300,000 active | Potency, µM (top dose mostly 37.9 µM), for inactives: top-dose activity change, negative = inhibition, most hits filed as inhibitors; calls by dose curve; tested in HEK293 cells; also: potency is read from the fitted curve at half-maximal effect; nearly all actives have a fitted effect of over 50% in size
# FMDV inh = blocks foot and mouth disease virus; 1.2% of 410,000 active; FMDV antiviral cell-based qHTS; Potency, µM (titrated, usually from 57.9 µM), without a hit: top-dose activity change, negative = inhibition, hits mostly inhibitors; calls by dose curve; tested in HEK293T cells; also: read-out not given here; potency is read from the fitted curve at half-maximal effect; nearly all actives have a fitted effect of over 45% in size
# HCMV inh = blocks human cytomegalovirus replication; HFF cells, HCMV-luciferase reporter, 72 h; stronger effect = lower value; 4.5% of 410,000 active; activity change, negative = inhibition, % at 57.5 µM; in the data active = activity change below about -60%; inconclusive = no clear call, values can overlap the other calls; inactive = above about -39%
#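 Screen run at 2 compound doses on HFFs infected with reporter HCMV, MOI 1 PFU/cell. Luciferase activity from cell lysates at 72 h post infection gave inhibition relative to buffer-only and Salinomycin wells.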
# Marburg entry inh = blocks Marburg virus binding to or entry into cells. Marburg virus pseudotyped entry inhibition, cell reporter. Potency, µM (highest dose often 37.8 µM), for inactives: top-dose activity change, negative = inhibition, most hits filed as inhibitors. 1.8% of 300,000 active. AID 540276; calls by dose curve; tested in HEK293 cells; also: potency is read from the fitted curve at half-maximal effect
# Active calls of the source: *; ? = inconclusive; . = no result given; [ ] = another dose, or the depositor's remark. % is scaled to controls: 0 for no effect and ±100 for the full control effect.
SMILES,LASV entry inh,FMDV inh,HCMV inh,Marburg entry inh
O=C(CSc1nc(-c2ccccc2)[nH]c1-c1ccccc1)Nc1ccc2c(c1)OCCO2,?,1.2%,-28.1,?
COc1ccc(C(C)=O)cc1CSc1nnnn1-c1ccc(O)cc1,.,-19.1%,-30.6,.
O=C(O)CSc1nc2ccccc2nc1N1CCCCC1,-12.3%[46.1 µM],-3.7%,-10.6,2.0%[46.1 µM]
c1ccc2c(c1)OCc1nccn1-2,.,.,1.3,.
OCCNc1nc(-c2ccccc2)nc2ccccc12,-24.5%,-21.5%,73.9,-0.8%[46.1 µM]
CCc1ccc(C(=O)c2cn(CC(=O)Nc3ccc(Cl)cc3)c3cc4c(cc3c2=O)OCO4)cc1,?,0.0%,13.4,4.47µM*
COc1ccc(CC(=O)N2CCc3cc(OC)c(OC)cc3C2COc2ccc(F)cc2)cc1 (stereo not given),?,-15.6%,10.5,.
CCN1CCCc2cc(CN(CCN3CCOCC3)C(=S)Nc3cccc(C)c3)ccc21,?,-6.9%,-65.1*,?
c1ccc(-c2ccc(-c3nc(-c4ccccn4)no3)cc2)cc1,?,2.82µM*,-94.5*,?
CSc1nnc(NC(=O)c2nc(S(=O)(=O)Cc3ccccc3F)ncc2Cl)s1,?,7.08µM*,-96.1*,?
CCCCn1c(N)c(NCC(C)C)c(=O)[nH]c1=O,15.6%,-12.9%,-91.0*,0.0%
COc1ccc2c(c1)c1c(c(=O)n(-c3ccc(F)c(Cl)c3)c(=O)n1Cc1cccc(C)c1)n2C,27.8%[46.1 µM],-20.7%,12.5,.
CCOc1cccc(/C=C/c2ccc3cccc(O)c3n2)c1O,?,-1.0%,-100.1*,?
COCCn1c(C)cc(C(=O)CSc2ccc(NC(C)=O)cc2)c1C,-9.4%,13.0%,19.7,-12.0%
O=C(Nc1ccc(O)cc1)c1cc(S(=O)(=O)N2CCCC2)ccc1Cl,-1.9%,?,-97.0*,?
COc1cc(CN2CCC3(CC2)CC3C(=O)Nc2ccc3sc(C)nc3c2)ccc1F (stereo not given),.,-10.2%,.,.
CCOC(=O)c1ccc(NC(=O)CSc2nc(-c3cccs3)cc(C(F)(F)F)c2C#N)cc1,-2.5%[46.1 µM],-9.2%,-17.8,6.3%[46.1 µM]
Cc1cc(Cl)n2c(nc3cc(F)c(F)cc32)c1C#N,?,17.8µM*,-99.0*,12.6µM*
Cc1cc(C)c2c(N=CN(C)C)c(C(=O)N3CCN(c4ncccn4)CC3)sc2n1,-7.3%,-4.8%,11.4,-26.0%[46.1 µM]
CCOC(=O)c1c(-c2ccccc2)oc2ccc(O)cc12,.,-4.8%,-1.0,.
COc1ccc(C2CC23N=C(c2ccccc2)OC3=O)cc1 (stereo not given),-16.2%,22.4µM*,-7.5,?
COc1ccc(CCNc2ncnc3c2cnn3-c2ccc(C)c(Cl)c2)cc1,0.8%[46.1 µM],-23.3%,-9.6,.
CC1=Nc2cc(C(=O)O)ccc2Sc2c(C)ccc(C)c21,-8.7%,-25.2%,-33.7,?
O=C1NC(=O)C(C2CCCCCC2)C(=O)N1,21.9%[46.1 µM],-8.2%,-65.7*,14.7%[46.1 µM]
COc1ccc(-c2c(C#N)c(N)nc3c2CCc2ccccc2-3)cc1OC,?,15.8µM*,-26.5,23.1µM*
SMILES,LASV entry inh,FMDV inh,HCMV inh,Marburg entry inh
O=C(CN1C(=O)/C(=C/c2cccc(Br)c2)SC1=S)NCCCN1CCOCC1,-12.6%,16.4%,-17.6,-1.1%
CCOc1ccc2nc(SCC#N)c(C#N)cc2c1,-7.5%,0.0%,-67.9*,?
COc1ccccc1C(=O)Nc1nc(-c2ccc3c(c2)OCCO3)cs1,.,-1.9%,-63.4*,.
CC1CCCCN1C(=O)c1ccc2c(c1)N(Cc1cccc(Cl)c1)C(=O)c1ccccc1S2=O (stereo not given),-10.6%[46.1 µM],6.4%,-67.9*,.
O=c1cnc2cnc(N3CCNCC3)nc2n1Cc1ccc(F)cc1,.,-7.9%,.,.
CCOc1ccc(S(=O)(=O)NCCc2sc3nc(-c4ccc(C)cc4)nn3c2C)cc1,?,4.6%,-18.4,.
CC1(C)C(=O)Nc2ccccc2N1C(=O)CSc1nc(-c2ccccc2)cs1,6.3%,15.8µM*,-62.7*,?
Cc1ccc(/C=C2\SC(=S)N(CC3CCCO3)C2=O)o1 (stereo not given),-2.4%,31.9%,-85.3*,20.7%[46.1 µM]
COCCCNC(=O)c1ccc2sc([C@@H]3O[C@H](CO)[C@H](O)[C@H](O)[C@H]3O)nc2c1,.,-5.5%,-7.6,.
C[C@H](O)C#Cc1cnc2c(c1)C(=O)N([C@H](C)CO)C[C@@H](C)[C@@H](CN(C)Cc1ccc(-c3ccccc3)cc1)O2,.,-17.2%,-70.9*,.
O=C(CSc1nc(-c2ccccc2)cs1)N1CCN(C(=O)c2ccco2)CC1,3.3%,?,-103.1*,19.6%
Cc1ccc(C2SCC(C(=O)O)N2C(=O)c2ccc(F)cc2)cc1 (stereo not given),8.0%,-7.6%,-34.7,0.5%
Oc1cccc(C(Nc2nccs2)c2ccc3cccnc3c2O)c1 (stereo not given),?,-9.6%,-93.4*,?
CC#CCN1c2ccccc2[C@]23CCC(=O)N(Cc4ccco4)C2=NC(C(=O)OC)=C(C(=O)OC)[C@H]13,.,.,.,-44.4%[14.2 µM]

# High-throughput results: PubChem, National Center for Advancing Translational Sciences (NCATS)
